The whole screen tested about 65,000 compounds, of which about 2,100 (3.2%) showed an effect of 50% or more. The median lay at about -52%. The entries come from a sample that favours strong results as a whole.

The experiment deals with Plasmodium falciparum. Kind of experiment: Screen against P. falciparum Asexual Blood Stage (ABS), at 5uM. It counts as functional, Dd2. The following applies: tested at 5 uM.
Consider `CCc1[nH]c2c(CNC(=O)C3CCCN(C)C3)cc(C)cc2c1C` (configuration not stated), for which the INHIBITION turned out to be 0.72%.
Next, `CCc1ncc2c(n1)CN(CC(=O)Nc1ccc(Cl)cn1)CC2`: 59.4%; `O=C(NC1CCNC1)C1(N2CCCCC2)Cc2ccccc2C1` (configuration not stated): 33.8%; `CC(C)c1nc(N2CCC(N3CCSCC3)CC2)c2cnn(C)c2n1`: -57%.
In the case of `CCCN(CCC)c1ncc(S(=O)(=O)c2ccc(C)cc2)c(N)n1` it was 14.8%; in that of `CC(C)NC(=O)CN1CCC(c2cccc(F)c2)C1` (configuration not stated), 54.9%; in that of `O=C(NCCc1cccnc1)c1cn(CCN2CCNCC2)nn1`, -75.5%.
With `CCC[C@H]1CN(Cc2cc(C#N)n(C)c2C)C[C@@H]1N(C)C`, the INHIBITION is 20.2%.
Regarding `N#Cc1cccc(CN2C(=O)c3ccccc3CS2(=O)=O)c1`, the INHIBITION is recorded as -37.5%.
On to `CN(C)Cc1nnc(C2CCCN(c3nccc4ccccc34)C2)n1C` (configuration not stated), for which the INHIBITION is -10.1%.
Consider `Cc1nc(CN2CCCC(CCc3ccccc3F)C2)c[nH]1` (configuration not stated), for which the INHIBITION is reported as 36.5%.
For the compound `Cc1cc(C)n(C2CN(CC(O)c3ccc(C(F)(F)F)cc3)C2)n1` (configuration not stated), the INHIBITION came out at 65.4%.
`COC(=O)N1CCC2(CC1)CC(c1ccccc1)CN(C)C2` (configuration not stated): the INHIBITION is -17.2%.
Take `CN1CCCCCC1C(=O)N1CCN(c2ccccc2C#N)CC1` (configuration not stated): the INHIBITION is 60.4%.
In the case of `COCCN1C[C@@H]2[C@@H](OC)CCN(Cc3ccc(C)o3)[C@@H]2C1` it was 3.04%.
Next, `COc1ccc(Oc2ccc(C(F)(F)F)cn2)cc1CN1CCCC1`: 51.7%.
In the case of `O=C(C1CCC2(CCN(c3nncs3)CC2)CO1)N1CCCC1` (configuration not stated) it was 13.3%; in that of `CCOC(=O)C1CCN(C(=O)CN2CCCC2c2cc(C)no2)CC1` (configuration not stated), -126%; in that of `O=C(NC1CCN(c2ncccc2F)C1)c1cccc(-n2ccnc2)c1` (configuration not stated), -41.7%.
In the case of `Cn1nc(C(=O)NCc2cccnc2)c2c1CCS(=O)(=O)C2`, the INHIBITION is -148%.
Next, `CC(C)COc1ccccc1C(N)CC(C)C` (configuration not stated): 28.3%.
Take `Clc1ccc2cccnc2c1CN1CCCCC1Cn1cncn1` (configuration not stated): the INHIBITION is 48.2%.
On to `COc1ccc(C(=O)CCC(=O)NCc2c(C)noc2C)cc1F`, for which the INHIBITION came out at -164%.
With `O=C(C1CCC1)N1C[C@@H]2CN(Cc3ccncc3)C(=O)[C@@H]2C1`, the INHIBITION came out at -74.3%.
Turning to `CN(C)c1ncc(I)c(C2CCCN2C)n1` (configuration not stated), the INHIBITION was 20.7%.
As to `Cc1cc(-c2cnc(N3CCCCCC3)nc2-c2cccnc2C)on1`, the INHIBITION was 3.45%.
As to `Cn1nccc1C(=O)Nc1cc(C(F)(F)F)c[nH]c1=O`, the INHIBITION was found to be 56.5%.
As to `CC(O)(CN1CCC2(CC1)OCCO2)c1cccc(C(F)(F)F)c1` (configuration not stated), the INHIBITION is reported as -7.98%.
Consider `Cc1cc(C)cc(CN2CCC3(CC2)CC(Nc2ncccn2)CO3)c1` (configuration not stated), for which the INHIBITION was found to be 60.2%.
Take `CCC1=NN2C(=N)C(=Cc3cccn3-c3ccc(Br)cc3)C(=O)N=C2S1`: the INHIBITION is listed as -87.5%.
Take `O=C1CO[C@@H]2CN(S(=O)(=O)c3ccccc3F)C[C@H]2N1`: the INHIBITION is on record as -30.8%.
Next, `COCC(=O)N1CCC2(CCN(Cc3ccccn3)CC2)CC1`: -158%; `Cc1cc2c(cc1Cl)C=CC1(CCN(CC(=O)NC3CCCC3)CC1)O2`: 32.7%; `CC1=C[C@@H](CC#N)[C@H](C(C)C)C[C@H]1CC(=O)N1CCN(C)CC1`: 44.5%.
For `Fc1cccc(N2CCCC3(CN(Cc4nccs4)CCO3)C2)c1` (configuration not stated), the INHIBITION turned out to be 0.276%.
On to `COC(=O)c1sc2cccc(F)c2c1CNC(=O)C1CCOC1` (configuration not stated), for which the INHIBITION is given as -5.44%.
For `Cc1n[nH]cc1CNCC1(c2ccccc2Cl)CCOCC1`, the INHIBITION stood at 57.1%.
In the case of `CC(=O)N1CCN(c2nc(C(F)(F)F)nc3sc(C)c(C)c23)CC1` it was -30.4%; in that of `CCN(CC)c1ccc(NS(=O)(=O)c2cncc(F)c2)cn1`, -19.4%; in that of `Cc1nnc(SCC(=O)NCc2ccc3c(c2)CCC(=O)N3)s1`, -34.4%.
As for `CN(Cc1ccccc1)CC1CC2(CO1)CN(Cc1nccs1)C2` (configuration not stated), the INHIBITION was 6.81%.
As for `c1ccc(OC2CCCC2)c(CNC2CCc3ncnn3C2)c1` (configuration not stated), the INHIBITION is 20.5%.
Next, `Cn1ccnc1CN1CCC2(COCCN(S(=O)(=O)C3CC3)C2)C1` (configuration not stated): -106%; `O=C1CC(c2ccncc2)C2(CCN(CCc3ccccc3)CC2)N1` (configuration not stated): -55.3%; `Cc1cc(N(Cc2ccccc2F)C2CC2)n2nc(C(F)(F)F)nc2n1`: 4%.
For the compound `CC(=O)N1CC2(CCCN(Cc3ccc(Cl)cc3)C2)Cc2ccccc21` (configuration not stated), the INHIBITION is reported as -0.688%.
Take `CN1CCN(C[C@@H]2OC[C@H]3CN(Cc4cccc(F)c4)CC[C@H]32)CC1`: the INHIBITION was 19.2%.
With `CN(Cc1n[nH]c2c1CCCC2)c1nc2c(c(=O)[nH]1)CCNCC2`, the INHIBITION came to 65.3%.
Regarding `N[C@@H](C(=O)N1CCN(c2ccccc2Cl)C(=O)C1)c1ccccc1`, the INHIBITION was -17.6%.
Turning to `COCCN(CC1CCCN(C2Cc3ccccc3C2)C1)C(=O)CO` (configuration not stated), the INHIBITION was found to be 59.9%.
As to `O=C(NCc1ccco1)[C@@H]1CCO[C@@H]2CCN(CC3CC3)C[C@@H]21`, the INHIBITION is reported as -37.9%.
For `CCCn1ncc(CN(Cc2cccnc2)Cc2ccsc2)c1C`, the INHIBITION is -129%.

The values above are taken from ChEMBL document CHEMBL4513216, “Probing the Open Global Health Chemical Diversity Library for Multistage-Active Starting Points for Next-Generation Antimalarials” (ACS Infect Dis, 2020).
